Inconclusive results are not listed. Active and inactive are the calls of the source. Calls come from the whole dose curve; as a rule, active = well fitted cell-killing curve with a large enough effect; inconclusive = small, poorly fitted or top-dose-only effect, or effect the other way; inactive = no such curve, though single readings can be large or run the other way.
Potency is the fitted concentration of half-maximal effect.

The experiment is described as follows: Quantitative High-Throughput drug screen in 47 multiple myeloma cell lines against the NCATS MIPE library collection: KMS12BM_JCRB cell viability assay (AID 1918971). Note: nearly all actives have a fitted effect of over 35% in size. The conditions noted are these: KMS12BM myeloma viability, CellTiter-Glo ATP, 48 h; series mostly up to 45.8 µM. The text has this:
PI: Beverly A. Mock Ph.D.
Laboratory of Cancer Biology and Genetics,
Center for Cancer Research, National Cancer Institute,
National Institute of Health, Bethesda, Maryland
Drug resistance and disease progression are common in multiple myeloma (MM) patients, underscoring the need for new therapeutic combinations. […] We hypothesized that effective combinations would reduce MYC expression and enhance p16 activity. […] These preclinical data identify potentially useful drug combinations for evaluation in drug-resistant MM and reveal potential mechanisms of combined drug sensitivity.
Described herein is the primary MIPE qHTS used to cherrypick compounds. Validated compounds were then further tested for potential synergistic activiy.
[1] Peat TJ, Gaikwad SM, Dubois W, Gyabaah-Kessie N, Zhang S, Gorjifard S, Phyo Z, Andres M, Hughitt VK, Simpson RM, Miller MA, Girvin AT, Taylor A, Williams D, D'Antonio N, Zhang Y, Rajagopalan A, Flietner E, Wilson K, Zhang X, Shinn P, Klumpp-Thomas C, McKnight C, Itkin Z, Chen L, Kazandijian D, Zhang J, Michalowski AM, Simmons JK, Keats J, Thomas CJ, Mock BA. Drug combinations identified by high-throughput screening promote cell cycle transition and upregulate Smad pathways in myeloma. Cancer Lett. 2023 Aug 1;568:216284. doi: 10.1016/j.canlet.2023.216284. Epub 2023 Jun 24. PMID: 37356470; PMCID: PMC10408729.
SEQUENCE No. (e.g., 1, 2, 3, etc.); […] (e.g., Cells, Incubation, Reagent, etc.); VALUE and DESCRIPTION.
1; Cells; 5 uL; white, solid bottom 1536-well Greiner assay plate.
2; Compounds; 23 nL; Kalypsis pin tool (Wako USA) equipped with a 1536-well pin head to transfer to the assay plates.
3; Incubation; 48 hours; 37C incubation.
4; Reagent;5uL; CellTiter Glo (Promega).
5; Detector; 425V; Luminescence; Viewlux PerkinElmer.
NOTES (numbers refer to Sequence numbers above)
1. The cell-based screening methods employed in this study were like those previously published. Briefly, the corresponding myeloma cell lines were screened in 1,536-well plates with 500 cells, 5-uL per well for inhibition of cell viability (assessed by measuring ATP levels with CellTiterGlo).
2. NCATS MIPE 4.0 library of approved and investigational drugs were added using the Kalypsis pin tool. Wells treated with DMSO only for 100% viability and media only wells for 0% viability were used as controls.
3. The assay plates were covered and incubated for 48 hours in a 37C, 5% CO2 incubator with controlled humidity.
4. After 48 hours, CellTilter-GloTM luminescent substrate mix (Promega) reagent was added to the assay plate and plates we incubated for 5 min at room temperature.
5. Signal was measured as median relative luminescence units on a ViewLux (PerkinElmer) multiplate reader.
[1] Heske CM, Davis MI, Baumgart JT, Wilson K, Gormally MV, Chen L, Zhang X, Ceribelli M, Duveau DY, Guha R, Ferrer M, Arnaldez FI, Ji J, Tran HL, Zhang Y, Mendoza A, Helman LJ, Thomas CJ. Matrix Screen Identifies Synergistic Combination of PARP Inhibitors and Nicotinamide Phosphoribosyltransferase (NAMPT) Inhibitors in Ewing Sarcoma. Clin Cancer Res. 2017 Dec 1;23(23):7301-7311. doi: 10.1158/1078-0432.CCR-17-1121. Epub 2017 Sep 12. PMID: 28899971; PMCID: PMC6636827.
For orientation: In ATP-based viability assays light output follows the ATP content of the culture.
With `CC(C)n1cnc2c(NCCCCCCNC(=O)OC(C)(C)C)nc(NCCO)nc21`, the Potency was 18.7 µM (active).

In the case of `NC(=O)[C@@H](CCC(F)(F)F)N(Cc1ccc(-c2ncon2)cc1F)S(=O)(=O)c1ccc(Cl)cc1`, the Potency was 18.7 µM (active). To `O=C1Nc2ccc(Cl)cc2C(C#CC2CC2)(C(F)(F)F)O1` (stereo not given) belongs 23.5 µM (active); to `Cc1cc(OCCCc2c(C(=O)O)n(Cc3cccnc3)c3c(-c4c(COc5ccc(N6CCN([S+](C)(=O)[O-])CC6)cc5)nn(C)c4C)cccc23)cc(C)c1Cl`, 26.4 µM (active). With `Cc1cnc(C(=O)O)c[n+]1[O-]` the entry was “inactive”; with `O=C(NC1CCOCC1)c1ccc(-c2cc(-c3cn[nH]c3-c3ccccn3)ccn2)cc1`, “inactive”.

For `Cc1ccccc1C(C(=O)NC1CCCCC1)N(C(=O)Cn1ccnc1C)c1cccc(F)c1` (stereo not given), the Potency was 8.33 µM (active). With `O=C(O)[C@H]1O[C@H](Oc2cc3oc(-c4ccccc4)cc(=O)c3c(O)c2O)[C@H](O)[C@@H](O)[C@H]1O` the figure was 16.6 µM (active); with `CN(C)c1cc(NC(=O)CNC(C)(C)C)c(O)c2c1C[C@@H]1C[C@H]3[C@H](N(C)C)C(=O)C(C(N)=O)=C(O)[C@@]3(O)C(=O)C1=C2O`, “inactive”; with `O=C(Nc1c(Cl)cncc1Cl)c1ccc(OC(F)F)c(OCC2CC2)c1`, “inactive”. On to `CC[C@]1(O)C[C@@H]2CN(CCc3c([nH]c4ccccc34)[C@@](C(=O)OC)(c3cc4c(cc3OC)N(C=O)[C@@H]3C45CCN4CC=C[C@](CC)([C@H]45)[C@@H](OC(C)=O)[C@]3(O)C(=O)OC)C2)C1` (stereo not given in full), for which the Potency was 18.7 µM (active). With `COc1cccc([C@@H](C)NCCCc2ccccc2Cl)c1` the entry was “inactive”; with `CNC(=O)c1ccccc1Sc1ccc2c(C=Cc3ccccn3)n[nH]c2c1`, 16.6 µM (active); with `Nc1ncnc2c1ncn2[C@@H]1O[C@H](CO)C[C@@H]1O`, 20.9 µM (active). Regarding `Cc1c(O)cccc1C(=O)N[C@@H](CSc1ccccc1)[C@H](O)CN1C[C@H]2CCCC[C@@H]2C[C@@H]1C(=O)NC(C)(C)C`, the Potency is 20.9 µM (active). As to `CC1(C)CCC(CN2CCN(c3ccc(C(=O)NS(=O)(=O)c4ccc(NCC5CCOCC5)c([N+](=O)[O-])c4)c(Oc4cnc5[nH]ccc5c4)c3)CC2)=C(c2ccc(Cl)cc2)C1`, the Potency was 0.0526 µM (active). With `Cn1cc(C=C2C(=O)Nc3cccnc32)c2ccccc21` the entry was “inactive”; with `CC=CC(=O)N(CC)c1ccccc1C`, “inactive”; with `CCCCCNC(=O)N1CCC(CN(Cc2ccc(Cl)cc2)Cc2ccc([N+](=O)[O-])s2)C1` (stereo not given), 23.5 µM (active).

Turning to `CC(C)C(=O)Oc1ccc(CO)cc1[C@H](CCN(C(C)C)C(C)C)c1ccccc1`, the Potency is 14.8 µM (active). To `COc1ccc(-c2nc(N3CCOCC3)c3sc(CN(C)c4ncc(C(=O)NO)cn4)cc3n2)cn1` belongs “inactive”.

As for `CCOc1ccc(Nc2nc(-c3c(C)nc4ccccn34)cs2)cc1`, the Potency was 0.0066 µM (active).

For the compound `COc1cc2nc(-c3ccc(N4CCN(C)CC4)cc3)nc(NCCN3CCOCC3)c2cc1OC`, the Potency was 0.166 µM (active). For `Cc1ccc(Nc2cc(-c3cccc(N4C(=O)c5ccccc5C4=O)c3)ncn2)cc1NS(C)(=O)=O`, the Potency is 20.9 µM (active). With `C[C@]12CC[C@@H]3c4ccc(O)cc4C[C@@H](CCCCCCCCCS(=O)CCCC(F)(F)C(F)(F)F)[C@H]3[C@H]1CC[C@H]2O` (stereo not given in full), the Potency was 16.6 µM (active).

With `NC(=O)c1cnc(-c2ccc(C3(N)CCC3)cc2)c(-c2ccccc2)c1`, the Potency is 8.33 µM (active). With `CC(C)(C)NC(=O)Nc1cccc(Nc2ncc(F)c(NC(C)(C)CO)n2)c1`, the Potency result is “inactive”. `C[C@H](NC(=O)c1sccc1OCc1ccc(Cl)cc1)c1ccccc1`: the Potency is 18.7 µM (active). To `CCCCCCCCCCCC1=C(O)C(=O)C=C(O)C1=O` belongs 23.5 µM (active); to `N#CC(=C(N)Sc1ccccc1N)C(C#N)=C(N)Sc1ccccc1N`, “inactive”.

With `COCCCCC(=NOCCN)c1ccc(C(F)(F)F)cc1`, the Potency is 20.9 µM (active). Regarding `O=C(CCCCCCC(=O)Nc1ccccc1)NO`, the Potency is 2.35 µM (active).

Turning to `O=C(Nc1ccccc1-c1cn2c(CN3CCNCC3)csc2n1)c1cnc2ccccc2n1`, the Potency was 10.5 µM (active). To `O=C(O)C=Cc1ccc(O)c(O)c1` belongs 20.9 µM (active).

Consider `N#CC1(c2ccc(NC(=O)c3cccnc3NCc3ccncc3)cc2)CCCC1`, for which the Potency was 23.5 µM (active). Turning to `O=c1cc(CN2CCOCC2)occ1OCCCCCSc1ccnc2cc(C(F)(F)F)ccc12`, the Potency was 5.9 µM (active). To `Cc1ccc(/C=N/NC(=O)c2ccccc2Oc2ccccc2)o1` belongs 23.5 µM (active); to `O=C(OCC#CCSc1nnc(-c2cccc3ccccc23)o1)c1cc2ccccc2s1`, 16.6 µM (active). `N#Cc1ccc(NC(=O)Nc2ccccc2Br)c2n[nH]nc12`: the Potency result is “inactive”. With `CNC(=O)c1ccc2cc(C3(O)CCn4cncc43)ccc2c1` (stereo not given) the entry was “inactive”.

The values are drawn from PubChem BioAssay (NCATS).
